# Laboratory results as given in PubChem BioAssay AID485344 (National Center for Advancing Translational Sciences (NCATS), 2010).
# The whole screen tested about 340,000 compounds, of which about 6,900 (2%) were called active. Only a selection was taken, and actives are over-represented in it overall. A number with no mark means an inactive call. No stated cut-off is given here; in the data, active means inhibition above about 30%; inactive means below that, where a call was filed.
# Biological target: D(2) dopamine receptor (Homo sapiens) (UniProt P14416)
# Sequence (P14416 whole entry, looked up): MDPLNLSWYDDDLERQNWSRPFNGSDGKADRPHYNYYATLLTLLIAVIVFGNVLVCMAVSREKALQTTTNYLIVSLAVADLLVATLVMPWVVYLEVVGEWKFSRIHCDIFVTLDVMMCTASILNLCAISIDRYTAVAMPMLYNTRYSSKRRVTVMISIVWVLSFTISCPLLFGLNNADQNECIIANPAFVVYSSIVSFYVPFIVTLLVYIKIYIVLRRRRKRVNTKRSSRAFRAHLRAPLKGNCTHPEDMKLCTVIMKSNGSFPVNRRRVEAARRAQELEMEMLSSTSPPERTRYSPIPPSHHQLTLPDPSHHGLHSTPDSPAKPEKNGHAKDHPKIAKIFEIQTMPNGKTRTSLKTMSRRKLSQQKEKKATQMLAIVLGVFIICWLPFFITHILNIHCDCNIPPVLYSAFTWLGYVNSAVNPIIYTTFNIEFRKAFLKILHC
# Assay: HTS Assay for Allosteric Antagonists of the Human D2 Dopamine Receptor: Primary Screen for Antagonists; further: 0% is about no effect
# Details: HEK293 TREx D2 cells, calcium flux, dopamine EC80; at 10 µM; active compounds read high
# Excerpt: NIH Chemical Genomics Center [NCGC] NIH Molecular Libraries Probe Centers Network [MLPCN] MLPCN Grant: NS064831-01 Assay Submitter (PI): David Sibley Dopamine receptors (DARs) are involved in the etiology and/or therapy of a number of neuropsychiatric and endocrine disorders. For instance, all receptor-based antiparkinsonian drugs work via stimulating the D2 DAR subtype whereas all FDA-approved antipsychotic agents are antagonists of this receptor. […] There are three different types of allosteric modulators that we are seeking, two of which will stimulate or augment receptor signaling, allosteric agonists and potentiators, while the third, allosteric antagonists, will attenuate receptor signaling. The present primary screening assay measures compound antagonism after an EC80 addition of dopamine by tracking calcium flux in a […], inducible Hek293 Trex D2 cell line.
# Freshly passaged cells are plated in 1536 well black, clear bottom plates at a density of 4000 cells/well in 3 ul of complete media containing 1x tetracycline inducer. After an overnight incubation at 30 C in 5% CO2, cells are loaded with 2 ul of the no wash Calcium Assay Kit (ABD Bioquest) and incubated at room temperature for 30 to 90 minutes. Agonist read: A 10 cycle (1 second/cycle) baseline measurement is taken and then the FDSS online 1536 pintool delivers 23 nl of compound library (as well as dopamine controls) to the plate. The plate is measured for kinetically at 1 cycle/sec for 180 seconds. Following the 180 second read, 1 ul of an EC80 (negative modulation assay) is delivered by an onboard pipette head. Measurements are taken kinetically for an additional 180 seconds.
row,Structure (SMILES),inhibition
1,CCc1cccc2c(C#N)cn(CC(=O)N3CCOCC3)c12,-4.1%
2,c1cncc(CNCCc2c[nH]c3ccccc23)c1,33% (active)
3,CCN1CCN(Cc2cc(OC)c3c(c2)OCO3)CC1,-21.1%
4,COC(=O)C1=C(c2ccc(Cl)c(C(F)(F)F)c2)C[C@@H]2CC[C@H]1N2C(=O)NC1CC1,-0.929%
5,COC(=O)C1=C(c2ccc(Cl)c(C(F)(F)F)c2)C[C@@H]2CC[C@H]1N2C(=O)NC(C)C,-9.37%
6,COc1ccccc1CN1CCN(C(=O)Cc2ccccc2)CC1,-40.7%
7,Cc1cc(=O)oc2c(C)c(OCC(=O)N3CCN(Cc4ccc5c(c4)OCO5)CC3)ccc12,3.54%
8,Cc1ccc(C2CN(C)CC2C(=O)c2ccc(F)cc2)cc1 (stereo not given),70% (active)
9,COC(=O)C1=C(c2ccc(F)cc2OCc2ccccc2)C[C@@H]2CC[C@H]1N2C(=O)NCc1ccc(OC)c(OC)c1,-1.84%
10,COc1ccc(CN2CCN(c3ccccc3F)CC2)c(OC)c1,76.4% (active)
11,COC(=O)C1=C(c2cccc(OCc3ccccc3)c2)C[C@@H]2CC[C@H]1N2C(=O)NCc1ccc(Br)cc1,-11.9%
12,Fc1ccc(N2CCN(Cc3ccc4c(c3)OCO4)CC2)cc1,65.6% (active)
13,NCC(O)c1ccc(O)cc1 (stereo not given),32.1% (active)
14,COc1ccc(CNCCc2c[nH]c3ccccc23)cc1OC,22.9%
15,COC(=O)C1=C(c2ccc3ccccc3c2)C[C@@H]2CC[C@H]1N2C(=O)NCCO,-12.6%
16,CCOC(=O)C1(Cc2ccc(Cl)cc2)CCN(C(C)CCn2cccn2)CC1 (stereo not given),77.6% (active)
17,COC(=O)C1=C(c2ccc(F)cc2OCc2ccccc2)C[C@@H]2CC[C@H]1N2C(=O)NCc1ccc(Cl)cc1,-5.86%
18,c1cncc(CNC2=NCCC2)c1,-1.77%

row,Structure (SMILES),inhibition
1,Fc1cccc(F)c1CN1CCN(Cc2c(F)cccc2F)CC1,-7.4%
2,Cn1c(O)c(C(=Nc2ccc(F)cc2)c2ccccc2)c(=O)n(C)c1=O,-2.27%
3,CN1CCC(N(C)Cc2cccnc2)CC1,11.8%
4,COC(=O)C1=C(c2ccc(-c3ccccc3)c(F)c2)C[C@@H]2CC[C@H]1N2C(=O)NCc1ccc(F)cc1,-5.61%
5,Oc1cc2c(cc1CN1CCN(c3ccccc3)CC1)OCO2,108% (active)
6,C[C@]12CC[C@H](O)C[C@H]1CC[C@@H]1C2CC[C@]2(C)[C@@H](C3=CC(=O)OC3)[C@@H](O)C[C@]12O (stereo not given in full),8.92%
7,COC(=O)C1=C(c2cccc(OCc3ccccc3)c2)C[C@@H]2CC[C@H]1N2C(=O)NNCc1ccccc1,-6.45%
8,Cc1ccccc1NC(=O)COC(=O)c1cc(C)n(C2CC2)c1C,6.13%
9,CCOC(=O)C1(CCc2ccccc2)CCN(Cc2ccco2)CC1,1.26%
10,CC(C)c1ccc(O)c(CN2CCN(c3ccccc3)CC2)c1,-16.3%
11,O=C(Cc1ccccc1[N+](=O)[O-])N1CCN(Cc2ccc3c(c2)OCO3)CC1,-19.1%
12,CN1CCC(OC(=O)c2cccc(F)c2)CC1,8.08%
13,COC(=O)C1=C(c2ccc(F)cc2OCc2ccccc2)C[C@@H]2CC[C@H]1N2C(=O)NCc1ccc2[nH]ccc2c1,4.27%
14,CCc1ccc(OCC(=O)N2CCN(CC(=O)Nc3ccccc3Cl)CC2)cc1,-8.62%
15,COC(=O)C1=C(c2ccccc2OCc2ccccc2)C[C@@H]2CC[C@H]1N2C(=O)NCc1ccc(OC)cc1,-2.56%
16,O=C(O)CCn1cc(C=C2C(=O)NC(=S)NC2=O)c(-c2cccc(Br)c2)n1,18.3%
17,COc1ccc(C(=O)C2CN(C)CC2C(=O)c2ccc(OC)cc2)cc1 (stereo not given),4.54%
